# The source made the active and inactive calls. How the source made its calls: active means hit-call score of the fitted dose curve at least 0.9, where 1 is the maximum; inactive means score below 0.9.
# Read-out: Hypoxia-inducible factor 1-alpha (Homo sapiens) (UniProt Q16665)
# Assay: LTEA_HepaRG_HIF1A: Life Technologies and Expression Analysis (LTEA) Assay for Hypoxia-inducible factor 1 (HIF1A) Trancription factor using HepaRG (AID 2283503);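 further: HIF1A transcript by TaqMan qRT-PCR normalized to ACTB GAPDH and POLR2A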
# Conditions: mRNA level, 48 h; actives raise or lower the signal
# Protocol: LTEA_HepaRG is a cell based, multiplexed-readout assay that uses HepaRG, a human liver cell line, with measurements taken at 48 hours after chemical dosing on a 96-well plate.LTEA_HepaRG_HIF1A is one of 102 assay component(s) measured in the LTEA HepaRG cell culture assay. It is a marker of Cell proliferation, survival, death.Data from the assay component LTEA_HepaRG_HIF1A was analyzed into 1 endpoint. This assay endpoint, LTEA_HepaRG_HIF1A, was analyzed with bidirectional fitting relative to DMSO as the negative control and baseline of activity. Using a type of inducible reporter, measures of mRNA induction for gain or loss-of-signal activity can be used to understand regulation of transcription factor activity. To generalize the intended target to other relatable targets, this assay endpoint is annotated to the dna binding intended target family, where the subfamily is basic helix-loop-helix protein.
# A total of 1060 chemcials from the ToxCast library were tested in eight-point concentration-response experiments. Cell culture and cytotoxicity assays were conducted at Thermo Fisher Scientific's Custom Services facility (Madison, WI). A single lot of human HepaRG cells (Thermo Fisher Scientific, Frederick, MD) was used for the cell culture experiments. 96-well format collagen type I coated plates of human HepaRG cells were prepared using established methods. Briefly, cryopreserved HepaRG cells were thawed, plated at a density of approximately 100,000 cells/well in HepaRG Thaw, Plate, and General Purpose media (HPRG770, Thermo Fisher Scientific), and incubated for 48 hours. 0.5% DMSO was selected as vehicle control to balance the requisite need of DMSO in HepaRG cultures to maintain differentiation (for example, baseline metabolism, proportions of hepatocytes vs. cholangiocytes), while enabling further hepatic receptor pathway activation (for example, PXR and CAR) in response to chemical exposure. 48 hours after plating, the culture medium was replaced with HepaRG Serum-Free Incudtion Media. Cells were exposed to each test chemical in duplicate and maintained in CO2 incubators for another 48 hours. Chemical plates were thawed to room temperature and 200x concentrations of treatment groups were prepared. 8-point conentration-reponse curves were made with the highest exposure at 100 uM, followed by half-log dilutions, all in 0.5% DMSO. Each test plate contained variouse controls, induction positive controls (1mM phenobarbital), cytotoxicity positive controls ([…] aflatoxin B1), vehicle controls (0.5% DMSO), and total lysis controls (0.5% DMSO). Cell morphology images were taken using an Essen IncuCyte FLR automated microscope, with six 96-well plates imaged in about 24 minutes. Images were captured and exported and JPEG files. Spent culture media was transfered to black-well plates for the LDH assay, and remaining media was sorted at -80 C for later use. Cells were treated with RLT buffer and frozen until shipped for gene expression analysis. Total RNA was isolated from the cell suspension in 75 uL of Buffer RLT (Qiagen, Germantown, MD 20874) by Quintiles/Expression Analysis (Durham, NC) using a custom isolation procedure. Total RNA from each plate well was transferred to a preamplification plate. Fluidigm's 96.96 Dynamic ArrayTM (Fluidigm, Amsterdam, the Netherlands) technology was used for gene expression analyses by quantitative reverse transcription polymerase chain reaction (qRT-PCR, performed by Quintiles/Expression Analysis, Durham, NC)89. Standard TaqManTM Assays (Applied Biosystems/ThermoFisher Scientific, Foster City, CA) were used to assess the expression of 93 genes selected based on their selectivity and sensitivity to important hepatic receptors known to be modulated by environmental chemicals; importance in human hepatocyte functionality; and hepatotoxicity. […]
# Hypoxia-inducible factor 1-alpha (Homo sapiens), sequence (Q16665 whole entry, looked up): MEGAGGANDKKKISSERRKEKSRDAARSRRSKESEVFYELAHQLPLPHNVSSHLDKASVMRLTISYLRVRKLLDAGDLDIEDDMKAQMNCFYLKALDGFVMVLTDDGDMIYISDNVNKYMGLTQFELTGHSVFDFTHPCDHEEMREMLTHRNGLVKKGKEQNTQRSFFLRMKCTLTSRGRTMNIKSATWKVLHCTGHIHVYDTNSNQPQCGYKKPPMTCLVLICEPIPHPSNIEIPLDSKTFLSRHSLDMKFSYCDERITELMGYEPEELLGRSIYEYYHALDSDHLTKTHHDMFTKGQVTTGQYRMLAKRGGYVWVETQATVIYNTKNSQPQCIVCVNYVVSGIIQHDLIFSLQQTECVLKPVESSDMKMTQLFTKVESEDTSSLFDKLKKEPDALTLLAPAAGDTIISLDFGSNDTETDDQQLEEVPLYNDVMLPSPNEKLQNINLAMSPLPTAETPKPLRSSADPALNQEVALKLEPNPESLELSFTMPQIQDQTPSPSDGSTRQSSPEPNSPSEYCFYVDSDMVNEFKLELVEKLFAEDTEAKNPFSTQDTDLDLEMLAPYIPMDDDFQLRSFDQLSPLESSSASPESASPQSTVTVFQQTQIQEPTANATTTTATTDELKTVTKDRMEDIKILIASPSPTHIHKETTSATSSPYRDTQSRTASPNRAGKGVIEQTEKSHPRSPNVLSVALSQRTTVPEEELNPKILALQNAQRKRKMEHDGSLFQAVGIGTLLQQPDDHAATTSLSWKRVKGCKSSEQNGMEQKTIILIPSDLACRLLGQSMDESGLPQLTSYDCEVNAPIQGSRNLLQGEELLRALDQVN
Structure (SMILES),outcome,AC50
C=C(C)C(=O)OCCC(F)(F)C(F)(F)C(F)(F)C(F)(F)C(F)(F)C(F)(F)F,inactive,
CCOC(=O)CC(O)(CC(=O)OCC)C(=O)OCC,inactive,
NC(=O)N(O)[C@@H]1C=C[C@H](Oc2cccc(Oc3ccc(F)cc3)c2)C1,,78.7 µM (active)
OC1CCC(C2CCCCC2)CC1 (stereo not given),inactive,
CCCCCCCCCCCCc1ccccc1S(=O)(=O)O,,14.4 µM (active)
CCc1nn(C2CCCCC2)c2cc(C3(C#N)CCC(C(=O)O)CC3)ccc12 (stereo not given),inactive,
CC(=O)NC1(c2cccc(F)c2)CCN(CC[C@@]2(c3ccc(Cl)c(Cl)c3)CN(c3ccccc3)C(=O)CO2)CC1,inactive,
O=[N+]([O-])c1ccc(O)cc1,inactive,
Cc1cc(C)c(O)c(C)c1,inactive,
CCCCCCCCOC(=O)CCCCCCCCC(=O)OCCCCCCCC,inactive,
Oc1cccc(O)c1,inactive,
O=C(O)Cc1cc(I)c(Oc2cc(I)c(O)c(I)c2)c(I)c1,,21.5 µM (active)
CC(C)(C)c1cccc(C(C)(C)C)c1O,inactive,
CCCCCCC(=O)O,inactive,
CCN(CC)CCNc1ccc(CNC=O)c2sc3ccc(OC)cc3c(=O)c12,,75.5 µM (active)
CCCOC(=O)c1ccc(O)cc1,inactive,
OCCC(F)(F)C(F)(F)C(F)(F)C(F)(F)C(F)(F)C(F)(F)C(F)(F)C(F)(F)F,inactive,
CCC(C)(C)C1CCC(O)CC1 (stereo not given),inactive,
CC(C)(C)c1cc(C(C)(C)C)c(O)c(C(C)(C)C)c1,inactive,
CCCCC(CC)COC(=O)CCCCC(=O)OCc1ccccc1 (stereo not given),inactive,

Structure (SMILES),outcome,AC50
Nc1cccc2c(N)cccc12,inactive,
c1ccc2c(c1)ccc1ccccc12,inactive,
c1ccc2cc3c(ccc4ccccc43)cc2c1,inactive,
O=C(O)c1ccccc1C(c1ccc(O)cc1)c1ccc(O)cc1,inactive,
OC1CCCCC1,inactive,
CCc1ccc(CCOc2ccc(CC3SC(=O)NC3=O)cc2)nc1 (stereo not given),inactive,
COc1ccc([N+](=O)[O-])cc1N,inactive,
CCCCCCCCC(=O)O,inactive,
N#C[C@@H]1CC(F)(F)CN1C(=O)CNC1CC2CCC(C1)N2c1ncccn1 (stereo not given in full),inactive,
O=C(OCCOCCOC(=O)c1ccccc1)c1ccccc1,inactive,
Cc1oc(-c2ccccc2)nc1CCOc1ccc(C[C@H](Nc2ccccc2C(=O)c2ccccc2)C(=O)O)cc1,,30.8 µM (active)
CC[C@H](C)[C@@H](C(=O)O)n1sc2ccccc2c1=O,,0.372 µM (active)
CCCCC(CC)COC(=O)CCCCC(=O)OCC(CC)CCCC (stereo not given),inactive,
C[C@@H]1C[C@H]2[C@@H]3CCC4=CC(=O)C=C[C@]4(C)[C@@]3(F)[C@@H](O)C[C@]2(C)[C@@]1(O)C(=O)COP(=O)(O)O,inactive,
Cc1cc(CCN2CCN(c3nsc4ccccc34)CC2)cc2c1NC(=O)CC2(C)C,inactive,
CCCCCCCCCCCCCCCS(=O)(=O)Oc1ccccc1,inactive,
CN1CCN(c2ccccc2/C=C2\SCCN(c3ccc(Cl)c(Cl)c3)C2=O)CC1,inactive,
CCCOc1sc(C(=O)N2CCC(c3cc(CN)ccc3F)CC2)c(C)c1Br,inactive,
COC(=O)CCCCC(=O)OC,inactive,
NC(=O)N1C(=O)C(C(=O)c2cc(Cl)cs2)c2cc(F)c(Cl)cc21 (stereo not given),,22.7 µM (active)
